In PubChem BioAssay AID463173 (ICCB-Longwood Screening Facility, Harvard Medical School, 2010):
In all, about 52,000 compounds went through this assay and about 1,700 (3.3%) were called active. The sample holds actives, similar compounds and a random draw of the others, so the mix is not that of the screen. A number with no mark means an inactive call. Rule as the data show it: active = survival mostly below about 52% (no sharp cut-off); inactive = mostly above about 56%.

tested on: Wild type; experiment: growth inhibition of S. aureus wild type versus tarO mutant, primary screen, teichoic acid synthesis inhibitors, RN4220, OD600 (AID 463173); conditions: S. aureus RN4220 wild type/DeltatarO growth, OD600, 18 h, hits give low values, screened at 18.75 µg/mL (by protocol)

Compound | survival
CCCn1c2ccccc2c2cnn(CC(=O)N3CCN(c4ccccc4F)CC3)c(=O)c21 | -6% (active)
CN(C)CCCN(C(=O)c1ccc(Br)s1)c1nc2ccc(F)cc2s1 | -6% (active)
CCCSc1ncnc2c1c(-c1ccccc1)cn2-c1ccccc1OC | 1% (active)
Cc1ccc(Cl)cc1N1CCN(C(=O)c2c(C)oc3ncnc(N4CCOCC4)c23)CC1 | 69%
Cc1ccccc1NC(=O)CSc1nc2ccc(NC(=O)COc3ccccc3F)cc2s1 | 81%
COc1ccc2cc(CNc3ccc(C)cc3)c(=O)n(CC(=O)Nc3ccc(C)cc3Cl)c2c1 | 74%
O=C(CSc1ccc(-c2ccc(F)cc2)nn1)N1CCOCC1 | 112%
COc1ccccc1CNC(=O)CCc1c(C)c2cc3c(C)c(C)oc3cc2oc1=O | 114%
COc1ccc(CCNCc2ccc3c(c2)n(C)c(=O)n3C)cc1OC | 111%
COc1ccc(NCc2nnc3n2CCCCC3)c(OC)c1 | 73%
Cc1ccc(O)c(C(CC(=O)NCC2(c3ccccc3)CCCC2)c2ccccc2)c1 (centres undefined) | 6% (active)
O=C(CSc1ncc2c(n1)-c1cc(Cl)ccc1N(Cc1ccccc1)S2(=O)=O)NCCc1ccccc1 | 113%
Cc1ccc(N2CCN(S(=O)(=O)c3ccc(F)c(C(=O)Nc4ccc(Cl)cc4Cl)c3)CC2C)cc1 (centres undefined) | -6% (active)
CCOc1ccc(OCC)c(NS(=O)(=O)c2c(C(=O)N3CCCCCC3)c(C)n(C)c2C)c1 | 71%
CC(C)CCNC(=O)c1cccc(-n2cnc3cccnc32)c1 | 136%
Cc1nc(N2CCCC2)c2c(C(=O)Nc3cccc(Cl)c3)c(C)oc2n1 | -3% (active)
CCN(C(=O)c1cc2c(=O)n(CC)c3ccccc3c2s1)c1cccc(C(F)(F)F)c1 | 89%
CCC(C)NC(=O)Cn1c(=O)n(-c2ccc(OC)c(OC)c2)c(=O)c2ccccc21 (centres undefined) | 87%
COCCCNc1cc(C)nc2ccccc12 | 121%
Cc1ccc(-c2nc3sc(CCNS(=O)(=O)c4cc(F)ccc4F)c(C)n3n2)cc1 | -4% (active)
O=C(Nc1ccc(F)c(Cl)c1)C1CCN(S(=O)(=O)c2ccc3c(c2)CCCN3C(=O)C2CCC2)CC1 | 67%
CCCN(CCC)CCNC(=O)C1CCN(c2nc3ccc(CC)cc3s2)CC1 | 67%
CCc1ccc(-c2cc(C)no2)cc1S(=O)(=O)Nc1ccc(C)cn1 | 14% (active)

Compound | survival
O=C(c1ccc2c(Cl)c3c(nc2c1)CCCC3)N1CCN(c2ccc(Cl)cc2)CC1 | 90%
Cc1ccc(-c2nc(CS(=O)CC(=O)N3CCN(c4ccc(Cl)cc4)CC3)c(C)o2)cc1 (centres undefined) | 73%
CCOC(=O)c1ccc(N2CCN(c3ccccc3OC)CC2)c(NC(=O)Nc2ccc(CC)cc2)c1 | 80%
Cc1cc(C)cc(Nc2nnc(-n3nc(C)cc3C)c3ccccc23)c1 | 86%
COc1ccccc1-c1nc(SCC(=O)c2ccccc2)n[nH]1 | 77%
O=C(Nc1c(C(=O)N2CCN(c3ccccc3)CC2)oc2ccccc12)c1ccc(Br)o1 | 81%
Cc1cccc(N2C(=O)C(CC(=O)Nc3cccc(F)c3)N(Cc3cccs3)C2=O)c1 (centres undefined) | 0% (active)
COC(=O)c1c(NC(=O)CS(=O)(=O)c2ccc(C)cc2)sc2c1CCCC2 | -6% (active)
COc1ccc(-c2cn3nc(SCC(=O)Nc4cc(C)cc(C)c4)ccc3n2)cc1 | 68%
COC(=O)c1ccccc1NC(=O)CSc1nc(-c2ccccc2)cc(C(F)(F)F)n1 | 19% (active)
O=C(Nc1cccc(C(F)(F)F)c1)Nc1cccs1 | 4% (active)
Cc1cccc(CSc2nc3c(c(=O)[nH]2)CCC3)c1 | 78%
Cc1ccccc1Nc1sc(C(=O)c2ccc(F)cc2)c(N)c1C(=O)NCCc1ccccc1 | 55%
Cc1oc(-c2ccccc2Cl)nc1CS(=O)CC(=O)N1CCN(c2cccc(C(F)(F)F)c2)CC1 (centres undefined) | 129%
O=C(CCn1cnc2onc(-c3ccc(F)cc3)c2c1=O)N1CCN(c2ccc(F)cc2)CC1 | 98%
Cc1ccc(-n2nc(C)c(C(=O)NCCCN3CCN(c4ccc(F)cc4)CC3)c2-n2cccc2)cc1 | 101%
CCOC(=O)c1cnc2c(C)cc(C)cc2c1NCCN1CCOCC1 | 53%
CCOC(=O)c1cccc(NC(=O)C2(S(=O)(=O)c3ccc(C)cc3)CC2)c1 | 84%
CC(NC(=O)C(=O)Nc1c2c(nn1-c1ccccc1)CSC2)c1ccccc1 (centres undefined) | 55%
COc1ccc(C(=O)NCc2nc(-c3cccc(C)c3)no2)cc1OC | 113%
CCOC(=O)c1c(NC(=O)COc2cccc(C(F)(F)F)c2)sc2c1CCC(C)C2 (centres undefined) | 74%
COc1ccc2c(c1)c1c(c(=O)n(CCc3ccccc3)c(=O)n1Cc1ccc(F)cc1)n2C | 1% (active)
Cc1c(Cl)cccc1NC(=O)CCS(=O)(=O)c1ccc2c(c1)CC(C)N2C(=O)C1CC1 (centres undefined) | 85%

Compound | survival
CCOc1ccc(CNC(=O)c2ccccc2NC(=O)c2nsc3ccccc23)cc1 | -6% (active)
O=C1CCCc2cc(S(=O)(=O)NCC3CCC(C(=O)NCc4ccc(F)cc4)CC3)ccc2N1 (centres undefined) | 93%
CC(C)c1ccc(NC(=O)CN2C(=O)C3(SCC(=O)N3c3ccc(F)cc3)c3ccccc32)cc1 (centres undefined) | 58%
Cc1ccc(-c2cc(C(F)(F)F)n3nc(C(=O)Nc4sc5c(c4C#N)CCC(C)C5)cc3n2)cc1 (centres undefined) | 70%
O=C(c1ccc(F)cc1)n1nc(-c2ccccc2)nc1NCc1ccc(F)cc1 | 19%
CCOC(=O)C1(C)C=C(Nc2cccc(C)c2)C(=O)N1c1ccccc1 (centres undefined) | 51%
CCOC(=O)c1c(C(=O)CSc2ncc(-c3ccc(F)cc3)n2Cc2ccco2)sc2c1CCCC2 | 116%
CCOC(=O)CSc1nnc(-c2ccc(OC)cc2)o1 | 72%
Cc1nc(-c2ccccc2)sc1-c1ccc(SCC(=O)Nc2cccc(C(F)(F)F)c2)nn1 | 67%
CC(C)(C)OC(=O)N1CCC(c2nnc(SCc3cccc(Cl)c3)o2)CC1 | 0% (active)
O=C(NC1CC(=O)N(c2ccc(F)cc2)C1)c1ccc(S(=O)(=O)N2CCCCC2)cc1 (centres undefined) | 83%
CCCCn1cnc2cc(NC(=O)c3cc(OC)c(OC)c(OC)c3)ccc21 | 79%
COc1ccc(NC(=O)Cn2c(=O)n(CC3CCCO3)c(=O)c3ccccc32)c(OC)c1 (centres undefined) | 86%
CCCN(c1ccc(C(C)C)cc1)S(=O)(=O)c1ccc2c(c1)oc(=O)n2CC(=O)OCC | 73%
Cc1cc(C)cc(NS(=O)(=O)c2ccc3[nH]cc(C(=O)NC4CCCCC4)c(=O)c3c2)c1 | 27%
COc1ccc(CNC(=O)Cn2ncc3c(=O)oc4ccc(C)cc4c32)c(OC)c1 | 113%
O=C(Oc1ccccc1-c1nc(-c2ccccc2)no1)c1ccccc1 | 100%
Cc1cc(=O)n2nc(N(C)CC(=O)NCc3ccc(Cl)cc3)sc2n1 | 85%
O=C(CSc1nnc(-c2ccccc2Cl)o1)N1CCCc2ccccc21 | 35%
O=C(CCc1ccccc1)NC1CC(=O)N(c2ccccc2)C1 (centres undefined) | 78%
COc1ccc(Cl)cc1NC(=O)c1cc2nc(-c3ccc4c(c3)OCO4)cc(C(F)(F)F)n2n1 | 65%
O=C(c1cn(CCOc2ccccc2F)c2ccccc12)C1CCCCC1 | 3% (active)
Cc1cc(C)cc(NC(=O)Cc2c(C(=O)O)c(C)cn2C)c1 | 47%

Compound | survival
Cc1nn(-c2nc(-c3ccccc3)cc(C(F)(F)F)n2)c(C)c1Cl | -3% (active)
COc1ccc(-c2nc3cc(N=Cc4ccccc4O)ccc3o2)cc1 | 111%
CCN1CCN(C(c2ccc(F)cc2)c2sc3nc(-c4ccco4)nn3c2O)CC1 (centres undefined) | 131%
CCc1ccc(CNC(=O)C2COc3ccccc3C2)cc1 (centres undefined) | 88%
Cc1ccc(-c2nc(CCNC(=O)C(=O)Nc3c(C)cccc3C)cs2)cc1 | 0% (active)
COc1ccc2c(c1)c1c(c(=O)n(-c3ccc(F)c(Cl)c3)c(=O)n1Cc1cccc(C)c1)n2C | 71%
CCc1nn(CC(=O)Nc2ccc(C)cc2C)c(=O)c2cc3sccc3n12 | 90%
CCOC(=O)c1cnc2cc(C(F)(F)F)ccc2c1N1CCN(c2ccc(F)cc2)CC1 | 58%
CCCN1CCN(c2ncnc3sc(C(=O)Nc4ccc(N(CC)CC)cc4C)c(C)c23)CC1 | 128%
COCCn1c(SCC(=O)c2c(C)[nH]c3ccccc23)nc2cc(C(=O)NC(C)C)ccc2c1=O | 74%
COc1ccc2[nH]cc(CCN=C(NC(=O)c3ccccc3C)Nc3nc(C)cc(C)n3)c2c1 | 41%
Cc1cccc(CCNC(=O)CN(c2ccc(C(C)C)cc2)S(=O)(=O)c2c(C)nn(C)c2C)c1 | 87%
N#C/C(=C\c1ccc(-c2ccccc2C(=O)O)o1)c1nc2ccccc2[nH]1 | 84%
O=C(c1ccco1)n1nc(-c2ccc(Cl)cc2)nc1NCc1ccccc1 | 74%
COC(=O)c1c(NC(=O)/C(C#N)=C/c2ccc(OC)cc2)sc2c1C(C(=O)OC)CC2 (centres undefined) | 71%
Cc1csc2nc(-c3cccc(NC(=O)C(C)C)c3)cn12 | 80%
Cc1cn2c(=O)cc(COC(=O)c3cccc(NC(=O)c4ccc(C(C)(C)C)cc4)c3)nc2s1 | 101%
O=C(C1CCN(c2ncnc3c2nc2n3CCCCC2)CC1)N1CCN(c2cccc(Cl)c2)CC1 | 57%
Cc1ccc(Nc2c(-c3ccccc3O)nc3cc(C)ccn23)cc1 | 73%
COc1ccc2c(Sc3ccccc3)c(C(=O)NCc3cccc(OC)c3OC)[nH]c2c1 | 89%
